About 3,100 (7.4%) of roughly 42,000 sequences were called active. No stated cut-off is given here; in the data, active = GI50 up to about 1.1 µM and inactive = higher. A selection follows. Entries with a potency or affinity are not part of this list.

For this experiment, the system named is Hs-578T.
Broadly, the GI50 is the concentration at which growth is held to half of that of the control. The low end stands for greater sensitivity of the cells, the high end for lower sensitivity of the cells. On to CISPLATIN, CHEMBL11359, for which the GI50 amounted to 4.98 µM.

In the case of “[Bis(aminomethyl)tetramethylenesilane]tetrachloropaltinum(IV), CHEMBL2146189”, the GI50 came to 21.2 µM.

Substance “[Bis(aminomethyl)dimethylsilane]tetrachloroplatinum(IV), CHEMBL2146190” returned a GI50 above 100 µM.

“[Bis(aminomethyl)pentamethylenesilane]dichloropaltinum(II), CHEMBL2146202” displayed a GI50 of 1.18 µM.

“[Bis(aminomethyl)tetramethylenesilane]dichloropaltinum(II), CHEMBL2146205” returned a GI50 of 32.4 µM.

Turning to “[Bis(aminomethyl)pentamethylenesilane]tetrachloropaltinum(IV), CHEMBL2146204”, the GI50 was 28.8 µM.

For the origin of these results see ChEMBL document CHEMBL1201862, “PubChem BioAssay data set” (2004).
